Assay outcomes: PubChem BioAssay, National Center for Advancing Translational Sciences (NCATS)
Most compounds without a hit are left out; they make up all but 21% or so of the library.
Shiga inhibitor: A qHTS for Small Molecule Inhibitors of Shiga Toxin; Vero cells, Shiga toxin protein synthesis inhibition reporter; inhibition, % at 38.7 µM; actives 9.2% (n = 290,000); AID 2315, 2010; in the data active = inhibition mostly above about 28%, no sharp cut-off; inactive = mostly below about 43%
CHX counter: Cycloheximide Counterscreen for Small Molecule Inhibitors of Shiga Toxin; actives 12% (n = 300,000); cell reporter, cycloheximide protein synthesis inhibition counterscreen; max response, %; in the data active = max response mostly above about 13%, no sharp cut-off; inactive = mostly below about 14%; note: read at 38.3 µM for the half of the compounds with a filed dose
NS1 inh: qHTS Assay for Inhibitors of Influenza NS1 Protein Function | Potency, µM (series often up to 46.1 µM) | actives 0.4% (n = 270,000) | AID 2326, 2010; calls by dose curve; note: actives are rising curves; nearly all actives have a fitted effect of over 50% in size
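S. cerevisiae expressing influenza A NS1, grown in glucose, washed, then diluted 1:100 into pH 6.0 -URA galactose medium with 23 nl compound. Growth recovery read as OD600; NS1-free strain serves as control.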
Pf growth 96h: Primary qHTS for delayed death inhibitors of the malarial parasite plastid, 96 hour incubation; P. falciparum luciferase reporter growth, 96 h; Potency, µM (titrated, usually from 28.7 µM), most hits filed as inhibitors; actives 6.9% (n = 320,000); AID 504834, 2011
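P. falciparum expressing integrated firefly luciferase grown in erythrocytes (2% hematocrit, 0.05% parasitemia final) with compounds for 96 hours at 37 C, 5% CO2. Growth inhibition read as loss of luminescence after adding luciferase detection reagent.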
Pf growth 48h: Primary qHTS for delayed death inhibitors of the malarial parasite plastid, 48 hour incubation | AID 504832, 2011 | Potency, µM (titrated, usually from 28.7 µM), usual class: inhibitors | P. falciparum luciferase growth in erythrocytes, 48 h | actives 5.9% (n = 310,000)
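Compounds are pin-transferred into medium, infected erythrocytes (2% hematocrit, 0.1% parasitemia final) are added, and plates sit one parasite generation at 37 C in 5% CO2. Detection reagent is then added and luminescence measured.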
Each line names hits and unclear results; the compound was inactive in the other large screens. Unless noted, calls come from the whole dose curve; as a rule, active = well fitted inhibition curve with a large enough effect; inconclusive = small, poorly fitted or top-dose-only effect, or another doubt; inactive = no such curve, though single readings can be large or run the other way.

COc1cc(NC(=O)CSc2ccc(-c3ccco3)nn2)cc(OC)c1	Pf growth 96h 10µM
O=C1CC(/C=C/c2ccc(Cl)cc2)=Nc2ccccc2N1	Shiga inhibitor 97, CHX counter 39, Pf growth 96h inconclusive, Pf growth 48h inconclusive
Cc1ccc(NS(=O)(=O)c2ccc(Cl)c(C(=O)Nc3ccccc3-c3nc4ccccc4[nH]3)c2)cc1C	NS1 inh inconclusive, Pf growth 96h 12µM, Pf growth 48h 10µM
CCOC(=O)c1sc(NC(=O)/C=C/c2ccccc2)nc1C	none
N=C1C(c2nc3ccccc3[nH]2)=C(O)CN1C1CCCCC1	Shiga inhibitor 55.0, CHX counter 30.6
Cc1ccc(NC(=O)[C@H](C)NC(=O)C2CCN(C(=O)[C@@H](N)C(C)C)CC2)cc1	none
OCCN1CCN(c2cc(C(F)(F)F)nc3ccccc23)CC1	NS1 inh inconclusive, Pf growth 48h 12µM
C[C@]12CCC(=O)C=C1CC[C@H]1[C@@H]3CC[C@](O)(C(=O)CO)[C@@]3(C)C[C@H](O)[C@@]12F	Pf growth 96h inconclusive (no result: Shiga inhibitor, CHX counter, NS1 inh)
CC(C)n1cc(CN2CCC(Oc3ccc(C(=O)N4CCCCC4)cc3)CC2)cn1	Pf growth 96h inconclusive
Cc1ccc(CC(=O)N2CCOCC2)cc1	none
Cc1ccc(NC(=S)N2CCC(c3ccc(C)cc3)C2)cc1 (configuration not stated)	Shiga inhibitor 98, CHX counter 46 (no result: NS1 inh)
COCCN(C(=S)Nc1c(C)cc(C)cc1C)C(C)c1cccnc1 (configuration not stated)	none
O=C(COc1ccc(NC(=O)c2ccccc2)cc1)c1ccccc1	none
Cc1ccc(C)c(NC(=O)NC2CCCCCCC2)c1	Pf growth 96h inconclusive
CC1CCN(C(=O)c2ccc(C(=O)N3CCC(C)CC3)cc2)CC1	none (no result: Shiga inhibitor, CHX counter, Pf growth 96h, Pf growth 48h)
COc1ccc(OC)c(S(=O)(=O)N(C)CC(=O)Nc2ccc3c(c2)OCO3)c1	none (no result: Pf growth 96h)
COc1ccc(C[C@H]2CN3C(=NC[C@@H]3C(C)C)N2CCNC(=O)CCC2CCCCC2)cc1	Pf growth 96h 4.7µM, Pf growth 48h inconclusive
N#C/C(=C/c1ccc(N2CCOCC2)o1)c1ccc(Br)cc1	Shiga inhibitor 109, CHX counter 77, Pf growth 96h 5.2µM
CCc1c(C)nc2ncnn2c1N1CCCC(C(=O)Nc2cc(F)ccc2C)C1 (configuration not stated)	Pf growth 96h inconclusive (no result: Pf growth 48h)
O=Cc1c[nH]c2ccc(C(=O)c3ccccc3)cc12	CHX counter 32 (no result: Shiga inhibitor)
O=c1[nH]c(CSc2nc3ccccc3s2)nc2cc(Cl)ccc12	none
O=C(CSc1cccc[n+]1[O-])c1cc2ccccc2o1	Shiga inhibitor 140, CHX counter 131, Pf growth 96h 4.1µM (no result: Pf growth 48h)
Cc1cc(CSc2ccccc2)ccc1NC(=O)c1ccc(CN2CCOCC2)cc1	Pf growth 96h 2.9µM
O=C(Nc1ccc(Cl)cc1F)c1ccccc1Br	Shiga inhibitor 130, CHX counter 63
CCn1cc(S(=O)(=O)CC(=O)Nc2ccc(OC)cc2)c2ccccc21	Pf growth 96h inconclusive
COc1nc(OC)nc(N2CCC(NC(=O)C(Cc3ccc(C(C)C)cc3)NC(C)=O)CC2)n1 (configuration not stated)	Pf growth 48h 10µM
CN(C(=O)C1CCC(=O)N(Cc2cccc(F)c2)C1)C1CCCCC1 (configuration not stated)	Shiga inhibitor 121, CHX counter 87
COc1ccc(-c2noc(-c3ccccc3F)n2)cc1	Shiga inhibitor 91, CHX counter 51, Pf growth 96h 9.3µM (no result: Pf growth 48h)
O=C(O)CC/C(=N\NC(=O)c1ccncc1)c1ccccc1	Pf growth 96h inconclusive (no result: Shiga inhibitor)
Cc1[nH]n(-c2nc(-c3ccccc3F)cc(=O)[nH]2)c(=O)c1CCO	none
O=C(CN(Cc1cccs1)C(=O)CNS(=O)(=O)c1ccc(Cl)cc1)NCC1CCCO1 (configuration not stated)	none
CN(CCNC(=O)C1CCCN(c2ncnc3c2nc2n3CCCCC2)C1)Cc1ccccc1 (configuration not stated)	Pf growth 96h inconclusive
COc1ccc(/C=N/NC(=O)c2nn(C)cc2Br)cc1CSCc1ccco1	Shiga inhibitor 38, CHX counter 31
COc1ccc(Cc2nc3ccc(C(=O)NCC4COCCO4)cc3o2)cc1OC (configuration not stated)	CHX counter 33.6
COc1ccc(N2CCCn3c2nc2c3c(=O)n(Cc3ccccc3F)c(=O)n2C)cc1	Pf growth 96h inconclusive
COc1ccc(NC(=O)CN2CCCCC2)cc1	CHX counter 34
C/C(=N\NC(=O)C(=O)Nc1cc(C)ccc1C)c1ccncc1	none
c1ccc(-c2nc(N3CCN(c4ccccc4)CC3)nc(-n3ccnc3)n2)cc1	Pf growth 96h inconclusive, Pf growth 48h 4.1µM
CSc1nc(-c2ccccc2)nn1C(=O)c1ccc(C)cc1	CHX counter 15.5
CCc1ccc2oc(=O)cc(CN3CCOCC3)c2c1	none (no result: Pf growth 96h)
CCOc1ccc(N2CC(C(=O)N3CCCC3)CC2=O)cc1 (configuration not stated)	Pf growth 96h 12µM
COCCn1nnnc1C(c1ccc(OC)c(OC)c1)N1CCN(c2nc3ccccc3s2)CC1 (configuration not stated)	Pf growth 96h 2.9µM, Pf growth 48h 13µM
COc1cccc(CCc2nnc(CCC(=O)NC(C)c3c(C)nn(C)c3C)o2)c1 (configuration not stated)	none
COc1ccc(OC)c(NC(=O)c2cnc(Nc3ccccc3OC)c3ccccc23)c1	Pf growth 48h 10.4µM
O=C(NCc1ccco1)c1csc2c1CCCCC2	CHX counter 22
Cn1c(CNc2ccc(Cl)cc2)nc2ccccc21	Shiga inhibitor 110, CHX counter 31, Pf growth 96h inconclusive
CCCCn1c(N)c(N(CC)C(=O)c2ccccc2F)c(=O)[nH]c1=O	none
O=C(CCCn1c(SCc2ccccc2F)nc2ccccc2c1=O)NCC1CCCO1 (configuration not stated)	Pf growth 48h 6.6µM (no result: NS1 inh)
CN(Cc1ccccn1)Cc1nc(Cc2ccccc2Cl)no1	none
N=C1/C(=C/c2cccs2)C(=O)N=C2SN=C(SCc3ccccc3)N12	Shiga inhibitor 37.4, CHX counter 26.4, Pf growth 96h inconclusive
O=C(Nc1cc(N2CCOCC2)ncn1)c1ccc(F)cc1	Shiga inhibitor 75.3, CHX counter 33.4, Pf growth 96h inconclusive
COc1ccccc1CNS(=O)(=O)c1ccc(Br)s1	none (no result: Shiga inhibitor)
COCCn1c(SCC(=O)N2CCCCCC2)nc2c([nH]c3ccccc32)c1=O	Pf growth 96h inconclusive, Pf growth 48h inconclusive
O=C(O)CSc1nnc(C2CC2)n1-c1ccccc1	none
CCC(C(=O)NC1CCCCC1)n1c(SCc2cccc(C)c2)nc2ccncc21 (configuration not stated)	CHX counter 26.3
